# In all, about 18,000 sequences were measured (“TetR repression strength (sort-seq, GFP reporter)”: median about 0.23, highest 2% from about 0.68 on). For the sample, the highest values were picked, then their nearest neighbours and some sequences at random.
# Biological target: TetR (class B, Tn10) (UniProt P04483)
# Assay: TetR repression strength (sort-seq, GFP reporter) (relative to tetO2 = 1); higher = stronger repression
# Conditions: E. coli
# Method in brief: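 In LB with 50 µg/mL chloramphenicol, E. coli SIG10-MAX holding a low-copy library with eight randomized operator positions between a constitutive promoter and sfGFP, plus constitutive TetR, grew for 5 h at 37 °C. FACS then sorted 10^6 cells into 13 fluorescence bins for Illumina sequencing of each bin. Repression strength equals the top bin index plus one less the read-weighted mean bin, normalized to the unaltered operator. Values from three independent transformations were averaged when reads were ≥30 in every replicate and the CV was ≤0.5.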
# Chain of TetR (class B, Tn10) (P04483 whole entry): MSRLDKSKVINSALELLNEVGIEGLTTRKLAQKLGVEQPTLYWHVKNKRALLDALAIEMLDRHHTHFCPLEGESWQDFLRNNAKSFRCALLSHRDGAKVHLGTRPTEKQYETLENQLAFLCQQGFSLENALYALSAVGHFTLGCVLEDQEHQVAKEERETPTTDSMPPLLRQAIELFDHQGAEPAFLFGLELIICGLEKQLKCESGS
row,Sequence,TetR repression strength
1,TCCCCTTAAGTCGAGGAGA,0.157
2,TCCCGATAAGTAGAAGAGA,0.585
3,TCCCAGTGAGTCGTGGAGA,0.25
4,TCCCTATCAGTGATTGAGA,0.939
5,TCCCGCTGAGTCCGGGAGA,0.401
6,TCCCCTGAAGTCTTCGAGA,0
7,TCCCTGCTAGTGAAGGAGA,0.649
8,TCCCGGCCAGTCTGCGAGA,0.967
9,TCCCCTATAGTATAGGAGA,0.0691
10,TCCCCGCAAGTTGTTGAGA,0.198
11,TCCCGGTGAGTCAAAGAGA,0.338
12,TCCCGTCGAGTTAAGGAGA,0.815
13,TCCCGAGCAGTGTGTGAGA,0.222
14,TCCCTATTAGTGAGTGAGA,0.762
15,TCCCCATGAGTCGTCGAGA,0.214
16,TCCCTATCAGTGTTAGAGA,0.974
17,TCCCTGATAGTGGGGGAGA,0.0581
18,TCCCGTCTAGTTTCCGAGA,0.169
19,TCCCGGCGAGTGGGGGAGA,0.193
20,TCCCACGGAGTTACGGAGA,0.224
21,TCCCCACAAGTATCCGAGA,0.296
22,TCCCGCCAAGTAAAAGAGA,0.298
23,TCCCGGTCAGTCTGCGAGA,0.194
24,TCCCAGTGAGTGCGCGAGA,0.286

row,Sequence,TetR repression strength
1,TCCCCGGGAGTCCACGAGA,0.252
2,TCCCAGGCAGTGCAGGAGA,0.143
3,TCCCACCAAGTGTTCGAGA,0.311
4,TCCCCTTAAGTGTATGAGA,0.348
5,TCCCTTCTAGTTACTGAGA,0.464
6,TCCCGGTTAGTTAGCGAGA,0.363
7,TCCCAATCAGTGAAGGAGA,0.671
8,TCCCGTACAGTATAGGAGA,0.0753
9,TCCCGCCAAGTGCGCGAGA,0.258
10,TCCCTTAAAGTCTACGAGA,0.771
11,TCCCAAAGAGTGGGGGAGA,0.217
12,TCCCGAAGAGTGCTCGAGA,0.813
13,TCCCGTCGAGTGAAAGAGA,0.69
14,TCCCGATGAGTGCTCGAGA,0.361
15,TCCCGCAGAGTTGGCGAGA,0.186
16,TCCCGTGGAGTACTAGAGA,0.229
17,TCCCAATCAGTGTGTGAGA,0.101
18,TCCCGACCAGTTTCGGAGA,0.0546
19,TCCCTCAAAGTGTACGAGA,0.165
20,TCCCCTTGAGTGTAAGAGA,0.558
21,TCCCGCGAAGTGTTTGAGA,0.197
22,TCCCAGCTAGTGACCGAGA,0.694
23,TCCCGTGTAGTAAGTGAGA,0.313
24,TCCCCGGGAGTGTGGGAGA,0.207

row,Sequence,TetR repression strength
1,TCCCTACAAGTGTTTGAGA,0.295
2,TCCCTCTCAGTGATAGAGA,0.866
3,TCCCGAGCAGTGATAGAGA,0.75
4,TCCCTTTAAGTGCTGGAGA,0.3
5,TCCCTATCAGTGAAGGAGA,0.51
6,TCCCTTTTAGTGAATGAGA,0.889
7,TCCCATCTAGTGCGTGAGA,0.708
8,TCCCGTAGAGTCGATGAGA,0.715
9,TCCCGCTAAGTTCCTGAGA,0.792
10,TCCCTTTTAGTGATAGAGA,0.512
11,TCCCTATGAGTACGAGAGA,0.291
12,TCCCCGTCAGTGTGCGAGA,0.333
13,TCCCAGCCAGTCGGGGAGA,0.184
14,TCCCGGGTAGTTACTGAGA,0.123
15,TCCCTATGAGTGTGGGAGA,0.223
16,TCCCCAATAGTTAGGGAGA,0.699
17,TCCCTAGTAGTTGCGGAGA,0.322
18,TCCCGTCGAGTTCCGGAGA,0.977
19,TCCCTATCAGTTATCGAGA,0.859
20,TCCCCTGTAGTGATAGAGA,0.387
21,TCCCGCTCAGTGTCAGAGA,0.244
22,TCCCAGTGAGTACCCGAGA,0.261
23,TCCCTTAAAGTCTAAGAGA,0.539
24,TCCCTTGTAGTATGTGAGA,0.133

row,Sequence,TetR repression strength
1,TCCCTTGTAGTTGAAGAGA,0.148
2,TCCCGGAAAGTCTGGGAGA,0.153
3,TCCCATGGAGTATGAGAGA,0.417
4,TCCCGCCGAGTCCCGGAGA,0.317
5,TCCCCCTCAGTTTGCGAGA,0.518
6,TCCCACGCAGTAGGTGAGA,0.138
7,TCCCTTTGAGTCTTTGAGA,0.181
8,TCCCTTTCAGTTACAGAGA,0.363
9,TCCCCCTAAGTGATAGAGA,0.442
10,TCCCGTCTAGTGTGTGAGA,0.237
11,TCCCTCCGAGTGCAGGAGA,0.492
12,TCCCTTCAAGTCATTGAGA,0.0199
13,TCCCTGGGAGTGACAGAGA,0.299
14,TCCCATAGAGTACTGGAGA,0.169
15,TCCCCGCGAGTAGGAGAGA,0.405
16,TCCCGCAGAGTGTAAGAGA,0.753
17,TCCCACTTAGTGCGAGAGA,0.0746
18,TCCCACCAAGTAGGAGAGA,0.285
19,TCCCGTTCAGTAGGCGAGA,0.261
20,TCCCCTGGAGTAGGCGAGA,0.0907
21,TCCCGATGAGTCAGGGAGA,0.174
22,TCCCTAAGAGTAAACGAGA,0.446
23,TCCCGGACAGTATATGAGA,0.304
24,TCCCCCCTAGTGGACGAGA,0.178

row,Sequence,TetR repression strength
1,TCCCCAGCAGTGATTGAGA,1.1
2,TCCCGAGCAGTGGAGGAGA,0.35
3,TCCCAGAGAGTACTAGAGA,0.336
4,TCCCATTCAGTTATAGAGA,0.596
5,TCCCGATAAGTGGCCGAGA,0.171
6,TCCCACAAAGTCAGTGAGA,0.0709
7,TCCCGGCAAGTTAGTGAGA,0.0764
8,TCCCTATGAGTGTGAGAGA,0.252
9,TCCCACACAGTATGTGAGA,0.13
10,TCCCCTCGAGTGCCGGAGA,0.442
11,TCCCGAGCAGTGCCAGAGA,0.684
12,TCCCCTTGAGTTTGTGAGA,0.323
13,TCCCTCTCAGTGATGGAGA,0.546
14,TCCCATCGAGTCTGAGAGA,0.218
15,TCCCTCGAAGTGCTTGAGA,0.406
16,TCCCGGTAAGTATTCGAGA,0.175
17,TCCCCCATAGTTAGGGAGA,0
18,TCCCGTACAGTTGATGAGA,0.2
19,TCCCCTTCAGTACGAGAGA,0.251
20,TCCCTATCAGTGTCAGAGA,0.958
21,TCCCTCCGAGTCATCGAGA,0.264
22,TCCCAAGAAGTAGGTGAGA,0.23
23,TCCCCAATAGTAGTCGAGA,0.459
24,TCCCTGTAAGTGACGGAGA,0.796

row,Sequence,TetR repression strength
1,TCCCAGTCAGTCTTTGAGA,0.726
2,TCCCGCTCAGTACGCGAGA,0.104
3,TCCCTGTGAGTGCCGGAGA,0.164
4,TCCCACGGAGTGTGGGAGA,0.15
5,TCCCTTCTAGTCCTCGAGA,0.421
6,TCCCCAGCAGTGATGGAGA,0.2
7,TCCCCCATAGTGCCAGAGA,0.453
8,TCCCATTGAGTTCGAGAGA,0.29
9,TCCCGGGCAGTAATCGAGA,0.121
10,TCCCTTAAAGTGTTGGAGA,0.334
11,TCCCTGTGAGTCGCGGAGA,0.327
12,TCCCAATCAGTGATAGAGA,0.785
13,TCCCGTCGAGTAAGTGAGA,0.219
14,TCCCCCTGAGTAGGCGAGA,0.179
15,TCCCCTCCAGTGAAGGAGA,0.572
16,TCCCATTTAGTCGGAGAGA,0.231
17,TCCCTGGCAGTTTGCGAGA,0.65
18,TCCCGTTGAGTGTTTGAGA,0.13
19,TCCCGTTTAGTAGTTGAGA,0.028
20,TCCCATTTAGTTCGGGAGA,1.09
21,TCCCGCTGAGTTAGAGAGA,0.0464
22,TCCCGATAAGTCGTCGAGA,0.0276
23,TCCCAAGGAGTGGGTGAGA,0.185
24,TCCCTGTCAGTCACCGAGA,0.664

row,Sequence,TetR repression strength
1,TCCCTAACAGTGGAAGAGA,0.299
2,TCCCGAGCAGTGAAAGAGA,0.755
3,TCCCTATCAGTTTTCGAGA,0.523
4,TCCCTGTAAGTATGGGAGA,0.174
5,TCCCTATCAGTGAGCGAGA,0.73
6,TCCCGTCGAGTAGGGGAGA,0.127
7,TCCCGAGAAGTGCAGGAGA,0.173
8,TCCCGGTCAGTGATCGAGA,0.684
9,TCCCTAATAGTGATAGAGA,0.614
10,TCCCTCTCAGTTAGAGAGA,0.726
11,TCCCTGGGAGTTAGAGAGA,0.832
12,TCCCAGAAAGTGGCGGAGA,0.316
13,TCCCGCGTAGTGGTTGAGA,0.826
14,TCCCTTCAAGTTCTGGAGA,1.03
15,TCCCAGCAAGTGGGTGAGA,0.699
16,TCCCGCGGAGTTAGGGAGA,0.207
17,TCCCCAGCAGTGGGCGAGA,0.125
18,TCCCCGAGAGTGTTGGAGA,0.156
19,TCCCTATAAGTCATCGAGA,0.687
20,TCCCATGAAGTGTGTGAGA,0.127
21,TCCCGGACAGTCATCGAGA,0.216
22,TCCCCTCAAGTTGGCGAGA,0.113
23,TCCCCAGTAGTCGCTGAGA,0.311
24,TCCCTACAAGTGGATGAGA,0.221

row,Sequence,TetR repression strength
1,TCCCTATAAGTGAGGGAGA,0.237
2,TCCCTACCAGTGATTGAGA,0.511
3,TCCCTGTGAGTTGGGGAGA,0.189
4,TCCCAATGAGTTCGTGAGA,0
5,TCCCCCTTAGTTGTCGAGA,0.307
6,TCCCAGTGAGTCTTTGAGA,0.339
7,TCCCTGAAAGTCACGGAGA,0.337
8,TCCCTGACAGTCGGTGAGA,0.106
9,TCCCTAATAGTCCTCGAGA,0.385
10,TCCCTTCCAGTCATTGAGA,0.225
11,TCCCGTAGAGTCTCAGAGA,0.257
12,TCCCCTGGAGTCGGGGAGA,0.222
13,TCCCGGCGAGTAGACGAGA,1.03
14,TCCCAGCAAGTGAGTGAGA,0.201
15,TCCCCGTAAGTACAGGAGA,0.368
16,TCCCTGGGAGTTAGTGAGA,0.146
17,TCCCTGAAAGTCTACGAGA,0.815
18,TCCCGGGCAGTACACGAGA,0.318
19,TCCCTCATAGTGCTCGAGA,0.581
20,TCCCAAGTAGTCAATGAGA,0.663
21,TCCCGCTGAGTGATAGAGA,0.483
22,TCCCTTTGAGTGCATGAGA,0.403
23,TCCCATTTAGTCTGTGAGA,0.192
24,TCCCGGAGAGTATCAGAGA,0.893

row,Sequence,TetR repression strength
1,TCCCGGATAGTGACCGAGA,0.131
2,TCCCGGGCAGTACAAGAGA,1.05
3,TCCCGCGTAGTGGTGGAGA,0.256
4,TCCCATATAGTGTACGAGA,0.0769
5,TCCCGAGTAGTAACGGAGA,0.461
6,TCCCGTGGAGTGTCCGAGA,0.821
7,TCCCCTTCAGTGAAGGAGA,0.702
8,TCCCTCTCAGTTACTGAGA,0.703
9,TCCCTTTAAGTTCACGAGA,0.199
10,TCCCAGGCAGTCGGCGAGA,0.25
11,TCCCGGATAGTAGCGGAGA,0.329
12,TCCCGAGTAGTCACTGAGA,0.231
13,TCCCGTGAAGTCGCTGAGA,0.168
14,TCCCAAAAAGTGGTGGAGA,0.203
15,TCCCTATCAGTGAATGAGA,0.781
16,TCCCGAAGAGTCTTAGAGA,0.279
17,TCCCCAGTAGTGTAAGAGA,0.139
18,TCCCTATCAGTTACAGAGA,0.707
19,TCCCTATAAGTTATAGAGA,0.651
20,TCCCCCCAAGTTGATGAGA,0.369
21,TCCCGTCGAGTTTGAGAGA,0.274
22,TCCCGGGAAGTCCTCGAGA,0.985
23,TCCCTGAAAGTCTGCGAGA,0.134

# — a collection of fitness landscapes (doi:10.1038/s41467-024-54723-y)
